In PubChem BioAssay AID1159580 (chemical genetic matrix, 2015):
The whole screen tested about 5,500 compounds, of which about 2,000 (36%) were called active. Another 18% or so got no clear call; they are omitted. No stated cut-off is given here; in the data, active means normalized growth mostly below about 0.91 (no sharp cut-off); inconclusive means no clear call, values can overlap the other calls; inactive means mostly above about 0.92. This is one part of the list.

Test: chemical genetic growth profiling, strain panel (AID 1159580);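 further: tested at 20 µM; growth read once vehicle control cultures reached saturation at 30 °C; 1 = growth at the plate median or of vehicle wells; lower values mean less growth of the strain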
Settings: growth OD

Measured: normalized growth

Cc1cc(-c2ccccc2)nnc1NCCN1CCOCC1
inactive: S. cerevisiae deletion strains, locus YJR075W, strain HOC1, hits give low values 0.997 | S. cerevisiae deletion strains, locus YKL009W, strain mrt4, hits give low values 1.08 | S. cerevisiae deletion strains, locus YKL068W, hits give low values 0.969 | S. cerevisiae deletion strains, locus YKL085W, strain MDH1 (second series), hits give low values 1 | S. cerevisiae deletion strains, locus YKL085W, strain MDH1, hits give low values 1 | S. cerevisiae deletion strains, locus YKL160W, strain elf1, hits give low values 0.966 | S. cerevisiae deletion strains, locus YKL190W, strain CNB1, hits give low values 1 | S. cerevisiae deletion strains, locus YKR001C, strain vps1, hits give low values 0.98 | S. cerevisiae deletion strains, locus YKR026C, strain gcn3, hits give low values 0.995 | S. cerevisiae deletion strains, locus YKR091W, strain srl3, hits give low values 0.995 | S. cerevisiae deletion strains, locus YLL001W, strain dnm1, hits give low values 0.976 | S. cerevisiae deletion strains, locus YLL026W, hits give low values 0.992 | S. cerevisiae deletion strains, locus YLL041C, strain sdh2, hits give low values 0.988 | S. cerevisiae deletion strains, locus YLR027C, strain aat2, hits give low values 0.989 | S. cerevisiae deletion strains, locus YLR039C, strain RIC1, hits give low values 0.999 | S. cerevisiae deletion strains, locus YLR058C, strain SHM2, hits give low values 1.01 | S. cerevisiae deletion strains, locus YLR102C, strain apc9, hits give low values 0.968 | S. cerevisiae deletion strains, locus YLR113W, strain HOG1, hits give low values 0.964 | S. cerevisiae deletion strains, locus YLR221C, strain rsa3, hits give low values 0.989 | S. cerevisiae deletion strains, locus YLR258W, strain gsy2, hits give low values 0.995 | S. cerevisiae deletion strains, locus YLR262C, strain YPT6 (second series), hits give low values 0.98 | S. cerevisiae deletion strains, locus YLR262C, strain YPT6, hits give low values 1.04 | S. cerevisiae deletion strains, locus YLR268W, strain sec22, hits give low values 0.946 | S. cerevisiae deletion strains, locus YLR320W, strain mms22, hits give low values 0.984 | S. cerevisiae deletion strains, locus YLR330W, strain CHS5, hits give low values 0.999 | S. cerevisiae deletion strains, locus YLR342W, strain FKS1 (second series), hits give low values 1.07 | S. cerevisiae deletion strains, locus YLR342W, strain FKS1, hits give low values 0.983 | S. cerevisiae deletion strains, locus YLR357W, strain rsc2, hits give low values 0.975 | S. cerevisiae deletion strains, locus YLR370C, strain arc18, hits give low values 0.986 | S. cerevisiae deletion strains, locus YLR371W, strain rom2, hits give low values 0.967 | S. cerevisiae deletion strains, locus YLR384C, strain iki3, hits give low values 0.976 | S. cerevisiae deletion strains, locus YLR418C, strain cdc73, hits give low values 0.998 | S. cerevisiae deletion strains, locus YML016C, strain PPZ1, hits give low values 1.02 | S. cerevisiae deletion strains, locus YML032C, strain rad52, hits give low values 0.974 | S. cerevisiae deletion strains, locus YML120C, strain ndi1, hits give low values 0.972 | S. cerevisiae deletion strains, locus YML124C, strain tub3, hits give low values 0.978 | S. cerevisiae deletion strains, locus YMR058W, strain fet3, hits give low values 0.988 | S. cerevisiae deletion strains, locus YMR078C, strain ctf18, hits give low values 0.978 | S. cerevisiae deletion strains, locus YMR125W, strain sto1, hits give low values 0.972 | S. cerevisiae deletion strains, locus YMR129W, hits give low values 0.989 | S. cerevisiae deletion strains, locus YMR205C, strain PFK2, hits give low values 0.965 | S. cerevisiae deletion strains, locus YMR223W, strain ubp8, hits give low values 1.02 | S. cerevisiae deletion strains, locus YMR231W, strain pep5, hits give low values 0.998 | S. cerevisiae deletion strains, locus YMR263W, strain SAP30, hits give low values 0.997 | S. cerevisiae deletion strains, locus YMR307W, strain GAS1, hits give low values 1.04 | S. cerevisiae deletion strains, locus YNL067W, strain RPL9B, hits give low values 0.985 | S. cerevisiae deletion strains, locus YNL071W, strain lat1, hits give low values 0.987 | S. cerevisiae deletion strains, locus YNL128W, strain TEP1, hits give low values 0.995 | S. cerevisiae deletion strains, locus YNL153C, strain GIM3, hits give low values 1.01 | S. cerevisiae deletion strains, locus YNL183C, strain NPR1, hits give low values 0.931 | S. cerevisiae deletion strains, locus YNL209W, strain ssb2, hits give low values 0.991 | S. cerevisiae deletion strains, locus YNL233W, strain BNI4, hits give low values 1.01 | S. cerevisiae deletion strains, locus YNL248C, strain rpa49, hits give low values 0.985 | S. cerevisiae deletion strains, locus YNL250W, strain rad50, hits give low values 0.98 | S. cerevisiae deletion strains, locus YNL271C, strain bni1, hits give low values 0.968 | S. cerevisiae deletion strains, locus YNL298W, strain CLA4, hits give low values 0.977 | S. cerevisiae deletion strains, locus YNL307C, strain MCK1, hits give low values 0.993 | S. cerevisiae deletion strains, locus YNL322C, strain KRE1 (second series), hits give low values 0.981 | S. cerevisiae deletion strains, locus YNL322C, strain KRE1, hits give low values 0.994 | S. cerevisiae deletion strains, locus YNR049C, strain mso1, hits give low values 0.982 | S. cerevisiae deletion strains, locus YNR052C, strain pop2, hits give low values 0.973 | S. cerevisiae deletion strains, locus YOL006C, strain TOP1, hits give low values 0.959 | S. cerevisiae deletion strains, locus YOL012C, strain htz1 0.852 | S. cerevisiae deletion strains, locus YOL147C, strain pex11, hits give low values 0.977 | S. cerevisiae deletion strains, locus YOR001W, strain rrp6, hits give low values 0.986 | S. cerevisiae deletion strains, locus YOR061W, strain CKA2, hits give low values 1.01 | S. cerevisiae deletion strains, locus YOR069W, strain VPS5, hits give low values 1.01 | S. cerevisiae deletion strains, locus YOR070C, strain gyp1, hits give low values 0.993 | S. cerevisiae deletion strains, locus YOR080W, strain dia2, hits give low values 0.987 | S. cerevisiae deletion strains, locus YOR083W, strain WHI5, hits give low values 0.968 | S. cerevisiae deletion strains, locus YOR106W, strain vam3, hits give low values 0.961 | S. cerevisiae deletion strains, locus YOR136W, strain idh2, hits give low values 0.978 | S. cerevisiae deletion strains, locus YOR144C, strain elg1, hits give low values 0.967 | S. cerevisiae deletion strains, locus YOR184W, strain ser1, hits give low values 0.982 | S. cerevisiae deletion strains, locus YOR231W, strain MKK1, hits give low values 0.971 | S. cerevisiae deletion strains, locus YOR265W, strain rbl2, hits give low values 0.995 | S. cerevisiae deletion strains, locus YOR270C, strain vph1, hits give low values 0.965 | S. cerevisiae deletion strains, locus YOR290C, strain snf2, hits give low values 0.991 | S. cerevisiae deletion strains, locus YOR316C, strain cot1, hits give low values 0.953 | S. cerevisiae deletion strains, locus YPL051W, strain arl3, hits give low values 0.985 | S. cerevisiae deletion strains, locus YPL055C, strain LGE1, hits give low values 1 | S. cerevisiae deletion strains, locus YPL078C, strain atp4, hits give low values 0.989 | S. cerevisiae deletion strains, locus YPL106C, strain sse1, hits give low values 0.959 | S. cerevisiae deletion strains, locus YPL240C, strain hsp82, hits give low values 1 | S. cerevisiae deletion strains, locus YPL241C, strain CIN2, hits give low values 1.01 | S. cerevisiae deletion strains, locus YPL256C, strain CLN2, hits give low values 0.945 | S. cerevisiae deletion strains, locus YPR119W, strain clb2, hits give low values 0.98 | S. cerevisiae deletion strains, locus YPR141C, strain kar3, hits give low values 0.971 | S. cerevisiae deletion strains, locus YPR163C, strain tif3, hits give low values 0.982 | S. cerevisiae deletion strains, locus YPR167C, strain met16, hits give low values 0.97 | S. cerevisiae deletion strains, strain wtn01, hits give low values 0.982 | S. cerevisiae strains, strain wild type, hits give low values 1.01
